Data: publication PMC7862700, “An all-to-all approach to the identification of sequence-specific readers for epigenetic DNA modifications on cytosine”

How the values were obtained:
Assay in all cases: DAPPL (digital affinity profiling via proximity ligation, sequencing); 10 mM Tris-HCl pH 7.5, 50 mM NaCl, 1 mM DTT, 4% glycerol, room temperature, 30 min; GST-TFs on glutathione beads, 16-mer random dsDNA library, 0.1% formaldehyde crosslink after washing; high values mean tight binding
FLI1 = target: T1, FLI1 (Homo sapiens, UniProt Q01543 1-452); details: protein: recombinant; tags: N-terminal GST; dsDNA, one strand shown
T1 sequence: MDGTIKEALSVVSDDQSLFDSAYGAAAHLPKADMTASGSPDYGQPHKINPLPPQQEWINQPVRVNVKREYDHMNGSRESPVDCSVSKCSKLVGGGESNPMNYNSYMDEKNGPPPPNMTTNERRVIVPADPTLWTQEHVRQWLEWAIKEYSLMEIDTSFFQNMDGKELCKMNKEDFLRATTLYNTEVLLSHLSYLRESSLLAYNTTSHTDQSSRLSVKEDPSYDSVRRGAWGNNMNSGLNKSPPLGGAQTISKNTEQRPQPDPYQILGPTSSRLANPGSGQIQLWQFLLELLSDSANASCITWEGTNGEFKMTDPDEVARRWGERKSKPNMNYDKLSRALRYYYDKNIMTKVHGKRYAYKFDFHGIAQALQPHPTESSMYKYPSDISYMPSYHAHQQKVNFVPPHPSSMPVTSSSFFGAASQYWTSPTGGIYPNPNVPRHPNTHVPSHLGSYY
How it was run: (§1)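 Binding signal is given per hexamer as its read frequency for a factor divided by its frequency in the tag-only sample. GST-fused human transcription factors were expressed in yeast, captured on glutathione beads, barcoded with DNA and pooled with that sample, then incubated with 200 nmole of a 16-mer random double-stranded DNA library in Tris/NaCl/DTT/glycerol buffer for 30 min at room temperature. The pools were then washed, crosslinked, proximity-ligated, amplified by PCR and sequenced on an Illumina NextSeq500.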

ELK1 = target: T2, ELK1 (Homo sapiens, UniProt P19419 1-428); details: protein: recombinant; tags: N-terminal GST; dsDNA, one strand shown
T2 sequence: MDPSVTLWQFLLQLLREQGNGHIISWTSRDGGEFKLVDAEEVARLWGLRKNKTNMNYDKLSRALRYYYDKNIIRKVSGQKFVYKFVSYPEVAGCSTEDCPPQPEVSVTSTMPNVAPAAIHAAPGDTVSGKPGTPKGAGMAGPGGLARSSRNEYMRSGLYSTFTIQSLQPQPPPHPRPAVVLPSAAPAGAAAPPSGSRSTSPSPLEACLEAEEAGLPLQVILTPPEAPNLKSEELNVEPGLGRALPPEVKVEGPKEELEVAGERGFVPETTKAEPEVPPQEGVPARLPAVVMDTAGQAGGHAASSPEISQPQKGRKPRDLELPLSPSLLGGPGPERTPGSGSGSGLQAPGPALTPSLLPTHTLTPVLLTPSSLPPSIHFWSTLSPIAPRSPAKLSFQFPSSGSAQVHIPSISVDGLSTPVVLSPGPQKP
How it was run: as §1

ERG = target: T3, ERG (Homo sapiens, UniProt P11308 1-479); details: protein: recombinant; tags: N-terminal GST; dsDNA, one strand shown
T3 sequence: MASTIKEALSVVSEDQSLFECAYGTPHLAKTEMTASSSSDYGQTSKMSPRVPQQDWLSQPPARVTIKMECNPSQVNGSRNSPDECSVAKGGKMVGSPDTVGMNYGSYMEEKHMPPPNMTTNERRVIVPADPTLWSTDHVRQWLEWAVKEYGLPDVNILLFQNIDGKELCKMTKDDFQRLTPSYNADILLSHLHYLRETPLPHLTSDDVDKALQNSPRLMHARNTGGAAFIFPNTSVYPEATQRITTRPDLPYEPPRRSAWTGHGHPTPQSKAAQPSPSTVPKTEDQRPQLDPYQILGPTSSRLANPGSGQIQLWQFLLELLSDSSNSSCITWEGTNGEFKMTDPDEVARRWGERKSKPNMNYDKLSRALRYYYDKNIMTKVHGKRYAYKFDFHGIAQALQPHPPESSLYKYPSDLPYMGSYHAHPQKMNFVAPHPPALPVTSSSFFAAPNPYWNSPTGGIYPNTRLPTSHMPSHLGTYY
How it was run: as §1

EHF = target: T4, EHF (Homo sapiens, UniProt Q9NZC4 1-300); details: protein: recombinant; tags: N-terminal GST; dsDNA, one strand shown
T4 sequence: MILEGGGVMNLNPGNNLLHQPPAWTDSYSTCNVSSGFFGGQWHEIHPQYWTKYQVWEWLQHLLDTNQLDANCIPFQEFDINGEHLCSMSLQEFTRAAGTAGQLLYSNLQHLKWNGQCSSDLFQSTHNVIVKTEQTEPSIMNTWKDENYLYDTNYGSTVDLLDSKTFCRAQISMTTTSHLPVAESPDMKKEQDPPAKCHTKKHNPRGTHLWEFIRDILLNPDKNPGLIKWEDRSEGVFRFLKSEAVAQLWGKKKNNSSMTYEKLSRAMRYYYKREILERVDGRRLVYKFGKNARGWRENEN
How it was run: as §1

SPI1 = SPI1 (Homo sapiens, UniProt P17947 1-270); details: protein: recombinant; tags: N-terminal GST; dsDNA, one strand shown
How it was run: as §1

SPIB = SPIB (Homo sapiens, UniProt Q01892 1-262); details: protein: recombinant; tags: N-terminal GST; dsDNA, one strand shown
How it was run: as §1

ELK3 = target: T5, ELK3 (Homo sapiens, UniProt P41970 1-407); details: protein: recombinant; tags: N-terminal GST; dsDNA, one strand shown
T5 sequence: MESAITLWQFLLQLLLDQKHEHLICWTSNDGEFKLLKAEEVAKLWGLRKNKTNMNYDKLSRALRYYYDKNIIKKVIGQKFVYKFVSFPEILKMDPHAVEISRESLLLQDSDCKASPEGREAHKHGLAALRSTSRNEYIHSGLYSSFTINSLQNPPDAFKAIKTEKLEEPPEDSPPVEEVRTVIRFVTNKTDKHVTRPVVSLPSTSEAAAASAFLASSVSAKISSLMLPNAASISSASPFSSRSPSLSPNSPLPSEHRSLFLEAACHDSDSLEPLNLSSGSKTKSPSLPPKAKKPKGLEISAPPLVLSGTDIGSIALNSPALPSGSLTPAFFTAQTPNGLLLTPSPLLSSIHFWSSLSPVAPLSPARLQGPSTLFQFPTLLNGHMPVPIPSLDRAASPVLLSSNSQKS
How it was run: as §1

FEV = target: T6, FEV (Homo sapiens, UniProt Q99581 1-238); details: protein: recombinant; tags: N-terminal GST; dsDNA, one strand shown
T6 sequence: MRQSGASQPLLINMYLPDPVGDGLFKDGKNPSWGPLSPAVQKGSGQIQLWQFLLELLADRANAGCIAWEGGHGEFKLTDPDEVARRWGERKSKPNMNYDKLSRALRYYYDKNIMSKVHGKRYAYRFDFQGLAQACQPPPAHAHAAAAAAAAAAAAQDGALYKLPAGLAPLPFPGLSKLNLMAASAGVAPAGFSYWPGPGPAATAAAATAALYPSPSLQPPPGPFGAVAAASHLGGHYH
How it was run: as §1

ETV5 = ETV5 (Homo sapiens, UniProt P41161 1-510); details: protein: recombinant; tags: N-terminal GST; dsDNA, one strand shown
How it was run: as §1

HSF1 = HSF1 (Homo sapiens, UniProt Q00613 1-529); details: protein: recombinant; tags: N-terminal GST; chain copies: 3; dsDNA, one strand shown
How it was run: as §1

SPIC = target: T7, SPIC (Homo sapiens, UniProt Q8N5J4 1-248); details: protein: recombinant; tags: N-terminal GST; dsDNA, one strand shown
T7 sequence: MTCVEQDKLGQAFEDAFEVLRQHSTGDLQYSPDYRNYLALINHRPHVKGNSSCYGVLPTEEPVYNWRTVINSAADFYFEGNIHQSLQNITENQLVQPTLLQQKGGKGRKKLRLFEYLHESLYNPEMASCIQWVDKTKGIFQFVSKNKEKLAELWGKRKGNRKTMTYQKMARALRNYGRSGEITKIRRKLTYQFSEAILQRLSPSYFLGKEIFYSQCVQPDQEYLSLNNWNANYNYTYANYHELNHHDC
How it was run: as §1

ELF4 = ELF4 (Homo sapiens, UniProt Q99607 1-663); details: protein: recombinant; tags: N-terminal GST; dsDNA, one strand shown
How it was run: as §1

ELF3 = target: T8, ELF3 (Homo sapiens, UniProt P78545 1-371); details: protein: recombinant; tags: N-terminal GST; dsDNA, one strand shown
T8 sequence: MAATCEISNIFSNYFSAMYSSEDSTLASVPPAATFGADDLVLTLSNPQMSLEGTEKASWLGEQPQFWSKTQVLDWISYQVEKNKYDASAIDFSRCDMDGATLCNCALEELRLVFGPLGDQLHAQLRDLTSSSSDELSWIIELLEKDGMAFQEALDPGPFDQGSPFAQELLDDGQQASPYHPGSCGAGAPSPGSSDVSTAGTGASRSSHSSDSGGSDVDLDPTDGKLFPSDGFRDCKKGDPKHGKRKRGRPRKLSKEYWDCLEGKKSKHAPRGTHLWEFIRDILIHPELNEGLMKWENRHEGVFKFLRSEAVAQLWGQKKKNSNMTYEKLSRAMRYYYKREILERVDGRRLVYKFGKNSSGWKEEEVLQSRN
How it was run: as §1

CRX = CRX (Homo sapiens, UniProt O43186 1-299); details: protein: recombinant; tags: N-terminal GST; dsDNA, one strand shown
How it was run: as §1

ETV1 = ETV1 (Homo sapiens, UniProt P50549 1-477); details: protein: recombinant; tags: N-terminal GST; dsDNA, one strand shown
How it was run: as §1

GABPA = target: T9, GABPA (Homo sapiens, UniProt Q06546 1-454); details: protein: recombinant; tags: N-terminal GST; dsDNA, one strand shown
T9 sequence: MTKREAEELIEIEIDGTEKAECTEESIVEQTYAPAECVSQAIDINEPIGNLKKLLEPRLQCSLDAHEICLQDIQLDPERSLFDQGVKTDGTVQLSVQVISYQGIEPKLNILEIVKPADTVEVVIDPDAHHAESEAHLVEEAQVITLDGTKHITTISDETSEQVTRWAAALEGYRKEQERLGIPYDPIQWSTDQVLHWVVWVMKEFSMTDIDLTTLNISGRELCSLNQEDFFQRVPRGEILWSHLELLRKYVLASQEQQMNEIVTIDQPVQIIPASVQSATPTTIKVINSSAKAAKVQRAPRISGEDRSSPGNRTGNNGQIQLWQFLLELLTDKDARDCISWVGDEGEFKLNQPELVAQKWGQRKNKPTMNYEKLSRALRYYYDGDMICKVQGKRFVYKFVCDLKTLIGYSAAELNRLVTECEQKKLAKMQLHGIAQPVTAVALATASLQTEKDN
How it was run: as §1

ELF1 = ELF1 (Homo sapiens, UniProt P32519 1-619); details: protein: recombinant; tags: N-terminal GST; dsDNA, one strand shown
How it was run: as §1

Chain of ELF4 (Q99607 whole entry): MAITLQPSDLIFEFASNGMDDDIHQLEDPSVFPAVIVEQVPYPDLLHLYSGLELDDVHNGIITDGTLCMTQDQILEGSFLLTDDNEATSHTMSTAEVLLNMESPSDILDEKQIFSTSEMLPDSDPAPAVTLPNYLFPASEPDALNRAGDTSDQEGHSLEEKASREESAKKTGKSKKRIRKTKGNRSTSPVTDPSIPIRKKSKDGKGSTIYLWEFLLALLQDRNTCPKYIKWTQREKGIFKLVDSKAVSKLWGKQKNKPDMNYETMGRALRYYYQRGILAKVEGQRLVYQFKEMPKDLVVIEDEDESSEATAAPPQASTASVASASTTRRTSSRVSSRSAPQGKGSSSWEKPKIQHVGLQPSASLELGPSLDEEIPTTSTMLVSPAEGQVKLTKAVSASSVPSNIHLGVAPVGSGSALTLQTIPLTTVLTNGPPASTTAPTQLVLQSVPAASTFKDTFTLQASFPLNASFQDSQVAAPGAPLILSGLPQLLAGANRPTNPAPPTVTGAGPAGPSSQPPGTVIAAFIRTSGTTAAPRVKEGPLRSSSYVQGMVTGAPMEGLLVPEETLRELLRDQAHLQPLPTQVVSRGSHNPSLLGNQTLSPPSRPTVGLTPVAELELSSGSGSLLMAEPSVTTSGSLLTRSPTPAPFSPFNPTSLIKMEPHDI
Chain of SPIB (Q01892 whole entry): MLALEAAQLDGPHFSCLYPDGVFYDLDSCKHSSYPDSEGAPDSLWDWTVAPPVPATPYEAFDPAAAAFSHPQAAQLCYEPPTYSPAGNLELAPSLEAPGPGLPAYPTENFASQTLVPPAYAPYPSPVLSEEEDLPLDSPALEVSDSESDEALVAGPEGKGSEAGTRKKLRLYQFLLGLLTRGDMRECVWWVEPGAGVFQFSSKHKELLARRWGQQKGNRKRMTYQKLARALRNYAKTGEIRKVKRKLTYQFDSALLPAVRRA
Chain of ETV1 (P50549 whole entry): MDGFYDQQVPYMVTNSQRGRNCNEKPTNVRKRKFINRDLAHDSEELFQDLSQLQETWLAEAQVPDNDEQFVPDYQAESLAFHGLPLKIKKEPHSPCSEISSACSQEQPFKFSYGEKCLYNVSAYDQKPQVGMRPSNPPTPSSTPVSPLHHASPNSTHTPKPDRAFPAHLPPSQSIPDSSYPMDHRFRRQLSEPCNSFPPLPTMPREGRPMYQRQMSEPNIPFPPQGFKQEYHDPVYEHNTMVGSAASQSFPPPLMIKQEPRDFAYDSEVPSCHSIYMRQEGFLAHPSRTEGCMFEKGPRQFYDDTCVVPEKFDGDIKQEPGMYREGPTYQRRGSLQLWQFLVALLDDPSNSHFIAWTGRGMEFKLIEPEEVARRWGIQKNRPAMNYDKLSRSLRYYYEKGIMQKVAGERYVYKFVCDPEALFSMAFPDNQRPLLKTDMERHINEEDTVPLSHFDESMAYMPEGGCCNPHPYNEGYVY
Chain of HSF1 (Q00613 whole entry): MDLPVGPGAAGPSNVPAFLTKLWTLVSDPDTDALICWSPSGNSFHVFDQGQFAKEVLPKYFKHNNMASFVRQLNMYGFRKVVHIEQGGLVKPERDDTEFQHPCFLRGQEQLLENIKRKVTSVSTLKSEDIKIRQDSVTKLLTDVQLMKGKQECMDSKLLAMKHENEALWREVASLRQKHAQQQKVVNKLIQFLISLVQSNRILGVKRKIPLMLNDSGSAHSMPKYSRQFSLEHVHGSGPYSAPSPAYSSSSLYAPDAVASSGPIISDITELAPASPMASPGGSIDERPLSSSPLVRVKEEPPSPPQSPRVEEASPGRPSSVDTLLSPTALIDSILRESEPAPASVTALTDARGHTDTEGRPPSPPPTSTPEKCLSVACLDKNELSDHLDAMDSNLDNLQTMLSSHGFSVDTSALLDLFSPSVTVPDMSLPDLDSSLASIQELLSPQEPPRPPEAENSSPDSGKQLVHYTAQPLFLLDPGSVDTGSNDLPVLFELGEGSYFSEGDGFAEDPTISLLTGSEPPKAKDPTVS
Chain of ETV5 (P41161 whole entry): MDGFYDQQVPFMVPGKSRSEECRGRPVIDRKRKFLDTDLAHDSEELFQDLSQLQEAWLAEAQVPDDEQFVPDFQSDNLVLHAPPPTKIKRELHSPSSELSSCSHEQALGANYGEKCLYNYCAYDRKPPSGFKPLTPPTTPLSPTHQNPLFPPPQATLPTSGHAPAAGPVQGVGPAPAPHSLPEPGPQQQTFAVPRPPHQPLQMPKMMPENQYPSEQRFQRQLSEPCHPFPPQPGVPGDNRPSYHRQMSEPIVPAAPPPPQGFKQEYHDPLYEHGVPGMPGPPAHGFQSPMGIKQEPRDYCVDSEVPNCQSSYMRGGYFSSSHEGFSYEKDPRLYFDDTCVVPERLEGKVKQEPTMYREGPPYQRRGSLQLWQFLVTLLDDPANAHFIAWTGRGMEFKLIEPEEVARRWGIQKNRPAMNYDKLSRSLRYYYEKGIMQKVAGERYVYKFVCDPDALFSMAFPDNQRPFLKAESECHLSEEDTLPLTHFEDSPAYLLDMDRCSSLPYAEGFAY
Chain of CRX (O43186 whole entry): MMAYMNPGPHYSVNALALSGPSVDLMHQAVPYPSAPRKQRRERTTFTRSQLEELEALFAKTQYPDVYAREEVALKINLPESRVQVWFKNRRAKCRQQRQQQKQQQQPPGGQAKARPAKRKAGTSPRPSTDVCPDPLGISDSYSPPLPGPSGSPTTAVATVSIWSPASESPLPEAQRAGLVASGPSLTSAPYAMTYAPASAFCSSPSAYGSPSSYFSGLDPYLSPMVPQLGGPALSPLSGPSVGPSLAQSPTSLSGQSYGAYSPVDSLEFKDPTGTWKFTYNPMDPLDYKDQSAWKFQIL
Chain of ELF1 (P32519 whole entry): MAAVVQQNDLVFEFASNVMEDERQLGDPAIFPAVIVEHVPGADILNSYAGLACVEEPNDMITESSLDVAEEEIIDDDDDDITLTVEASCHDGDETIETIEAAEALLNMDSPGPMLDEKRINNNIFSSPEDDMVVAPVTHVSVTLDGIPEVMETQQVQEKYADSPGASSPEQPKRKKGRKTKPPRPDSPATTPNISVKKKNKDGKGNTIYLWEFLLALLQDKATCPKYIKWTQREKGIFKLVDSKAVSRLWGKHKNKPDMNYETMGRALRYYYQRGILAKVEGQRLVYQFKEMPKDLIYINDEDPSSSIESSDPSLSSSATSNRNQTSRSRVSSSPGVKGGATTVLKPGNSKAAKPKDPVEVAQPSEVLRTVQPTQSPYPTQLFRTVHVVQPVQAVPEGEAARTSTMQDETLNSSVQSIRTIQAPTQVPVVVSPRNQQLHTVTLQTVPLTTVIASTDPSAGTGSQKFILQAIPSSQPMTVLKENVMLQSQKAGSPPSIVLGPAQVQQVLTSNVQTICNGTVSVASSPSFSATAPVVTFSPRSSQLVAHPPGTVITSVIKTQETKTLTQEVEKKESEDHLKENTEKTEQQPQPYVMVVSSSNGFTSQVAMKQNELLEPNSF

Row | Sequence | binding signal (FLI1) | binding signal (ELK1) | binding signal (ERG) | binding signal (EHF) | binding signal (SPI1) | binding signal (SPIB) | binding signal (ELK3) | binding signal (FEV) | binding signal (ETV5) | binding signal (HSF1) | binding signal (SPIC) | binding signal (ELF4) | binding signal (ELF3) | binding signal (CRX) | binding signal (ETV1) | binding signal (GABPA) | binding signal (ELF1)
1 | AAATCG | 1.03 fold enrichment (6-mer frequency, TF over GST control) | 1.01 fold enrichment (6-mer frequency, TF over GST control) | 1.06 fold enrichment (6-mer frequency, TF over GST control) | 1.03 fold enrichment (6-mer frequency, TF over GST control) | 1.01 fold enrichment (6-mer frequency, TF over GST control) | 1.04 fold enrichment (6-mer frequency, TF over GST control) | 1.04 fold enrichment (6-mer frequency, TF over GST control) | 1 fold enrichment (6-mer frequency, TF over GST control) | 1.04 fold enrichment (6-mer frequency, TF over GST control) | 1.18 fold enrichment (6-mer frequency, TF over GST control) | 1 fold enrichment (6-mer frequency, TF over GST control) | 1.11 fold enrichment (6-mer frequency, TF over GST control) | 1.03 fold enrichment (6-mer frequency, TF over GST control) | 1.26 fold enrichment (6-mer frequency, TF over GST control) | 1.05 fold enrichment (6-mer frequency, TF over GST control) | – | –
2 | AACGTC | 1.07 fold enrichment (6-mer frequency, TF over GST control) | 1.09 fold enrichment (6-mer frequency, TF over GST control) | 1.07 fold enrichment (6-mer frequency, TF over GST control) | 1.12 fold enrichment (6-mer frequency, TF over GST control) | 1.02 fold enrichment (6-mer frequency, TF over GST control) | 1.13 fold enrichment (6-mer frequency, TF over GST control) | 1.24 fold enrichment (6-mer frequency, TF over GST control) | 1.06 fold enrichment (6-mer frequency, TF over GST control) | 1.04 fold enrichment (6-mer frequency, TF over GST control) | 1.01 fold enrichment (6-mer frequency, TF over GST control) | 1.13 fold enrichment (6-mer frequency, TF over GST control) | 1.09 fold enrichment (6-mer frequency, TF over GST control) | 1.13 fold enrichment (6-mer frequency, TF over GST control) | – | 1.11 fold enrichment (6-mer frequency, TF over GST control) | 1.1 fold enrichment (6-mer frequency, TF over GST control) | 1.05 fold enrichment (6-mer frequency, TF over GST control)
